Our source for the composite z-score, z-score and composite Z-score values is PubChem BioAssay.

In test [1] the test system is Human papillomavirus type 1a protein E7 (residues 44-93). Nature of the test: small molecules binding HPV E7 44-93 – biochemical, small-molecule microarray, residues 44-93, 635 nm fluorescence, primary screen (AID 1108).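 Note: E7 fragment applied at 1 µg/mL in TBST for 1 h at 4 C; score combines spot fluorescence with its signal to noise ratio.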 The settings on record: fluorescence 635 nm, higher = more signal.
Test [2] in a line: hepatitis C replication reporter changes, two-sided – Huh7 cells, luciferase reporter, HCV replication inhibitor project, primary screen (AID 1109).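 Note: huh7 hepatoma cells harbouring a luciferase neomycin HCV replicon reporter; luciferase luminescence as measure of HCV replicon replication; test concentration not given here.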 Conditions: Huh7 HCV replicon luciferase reporter, 48 h; higher = more signal.
Test [3] addresses Left-right determination factor 2 (Homo sapiens) (UniProt O00292). Nature of the test: small molecules binding LEFTY2 protein – biochemical, small-molecule microarray, 635 nm fluorescence scan, primary screen (AID 1110). The settings on record: higher = more signal.
Test [4] concerns the target Calmodulin-1 (Homo sapiens) (UniProt P0DP23). In words: small molecules binding calmodulin-1 with EGTA – biochemical, small-molecule microarray, Cy5-labelled CALM1, profiling panel (AID 1111).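 Note: labelled calmodulin applied in Tris saline Tween buffer holding calcium plus EGTA and DTT.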 The settings on record: Cy5-CALM1 binding fluorescence, higher = more signal.
For test [5] the target is unchanged. In words: small molecules binding Ca-loaded calmodulin-1 – biochemical, small-molecule microarray, Cy5-labelled CALM1, plus calcium, artefact control for SMM control-protein annotation, profiling panel (AID 1112).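 Note: score merges spot fluorescence with signal to noise from triplicate slides.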 The settings on record: Cy5-CALM1 binding fluorescence, higher = more signal.
Test [6] is described as follows: probe aWnt5a binding to arrayed compounds – biochemical, biotinylated probe, 635/667 nm fluorescence, primary screen (AID 1113).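 Note: score merges 667 nm fluorescence intensity with signal-to-noise per printed feature.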 Conditions: small-molecule microarray, higher = more signal.
The nature of test [7]: probe aShh binding to arrayed compounds – biochemical, biotinylated probe, 635/667 nm fluorescence, primary screen (AID 1114).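 Note: probe is biotin-labelled aShh protein from a stem cell growth factor screen; measures binding of labelled protein to compounds printed on the slide; score merges feature fluorescence at 667 nm with signal-to-noise.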 The settings on record: small-molecule microarray, higher = more signal.
Test [8] is described as follows: probe aNog binding to arrayed compounds – biochemical, biotinylated probe, 635/667 nm fluorescence, primary screen (AID 1115).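 Note: probe is biotinylated aNog protein used at 0.15 µg/mL for 1 h at 4 C; z-score combines 667 nm fluorescence of each spot with its signal to noise.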 Conditions: small-molecule microarray, higher = more signal.
For test [9], the target named is Torsin-1A-interacting protein 1 (Homo sapiens) (UniProt Q5JTV8). In words: compound microarray binding of lysate hLAP1 – cell lysate, small-molecule microarray, COS7 lysate, 635/667 nm fluorescence, primary screen (AID 1116). Conditions: 635 nm fluorescence, higher = more signal.
Chain of Torsin-1A-interacting protein 1 (Homo sapiens) (Q5JTV8 whole entry, looked up): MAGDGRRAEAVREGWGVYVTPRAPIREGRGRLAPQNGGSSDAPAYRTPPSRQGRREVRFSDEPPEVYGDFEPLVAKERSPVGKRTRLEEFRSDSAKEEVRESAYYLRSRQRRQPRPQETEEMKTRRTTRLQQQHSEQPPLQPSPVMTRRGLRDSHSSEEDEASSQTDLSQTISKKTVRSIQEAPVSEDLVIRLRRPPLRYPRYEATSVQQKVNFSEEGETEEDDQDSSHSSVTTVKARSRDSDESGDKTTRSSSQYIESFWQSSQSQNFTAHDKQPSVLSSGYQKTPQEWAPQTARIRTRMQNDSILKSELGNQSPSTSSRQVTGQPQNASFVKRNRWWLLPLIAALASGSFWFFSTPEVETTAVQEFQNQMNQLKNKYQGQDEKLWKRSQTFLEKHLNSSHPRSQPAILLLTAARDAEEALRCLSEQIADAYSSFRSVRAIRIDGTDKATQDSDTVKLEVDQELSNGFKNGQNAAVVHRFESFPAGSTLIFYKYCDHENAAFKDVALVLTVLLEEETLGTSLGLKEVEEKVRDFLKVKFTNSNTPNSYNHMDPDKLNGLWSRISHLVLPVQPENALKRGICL
Test [10] concerns the target Alpha-bungarotoxin (Bungarus multicinctus) (UniProt P60615). In words: compounds binding labelled alpha-BTX control protein – biochemical, small-molecule microarray, Alexa647 label, 635/667 nm fluorescence, artefact control for SMM control protein annotation, profiling panel (AID 1117). Conditions: alpha-BTX-A647 binding fluorescence, higher = more signal.
Test [11] deals with Albumin (Bos taurus) (UniProt P02769). In words: compounds binding labelled BSA control protein – biochemical, small-molecule microarray, Alexa647 label, 635/667 nm fluorescence, artefact control for SMM control protein annotation, profiling panel (AID 1118).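 Note: score merges 667 nm emission intensity and signal-to-noise per printed compound spot.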 Conditions: BSA-A647 binding, fluorescence 635 nm, higher = more signal.
Chain of Albumin (Bos taurus) (P02769 whole entry, looked up): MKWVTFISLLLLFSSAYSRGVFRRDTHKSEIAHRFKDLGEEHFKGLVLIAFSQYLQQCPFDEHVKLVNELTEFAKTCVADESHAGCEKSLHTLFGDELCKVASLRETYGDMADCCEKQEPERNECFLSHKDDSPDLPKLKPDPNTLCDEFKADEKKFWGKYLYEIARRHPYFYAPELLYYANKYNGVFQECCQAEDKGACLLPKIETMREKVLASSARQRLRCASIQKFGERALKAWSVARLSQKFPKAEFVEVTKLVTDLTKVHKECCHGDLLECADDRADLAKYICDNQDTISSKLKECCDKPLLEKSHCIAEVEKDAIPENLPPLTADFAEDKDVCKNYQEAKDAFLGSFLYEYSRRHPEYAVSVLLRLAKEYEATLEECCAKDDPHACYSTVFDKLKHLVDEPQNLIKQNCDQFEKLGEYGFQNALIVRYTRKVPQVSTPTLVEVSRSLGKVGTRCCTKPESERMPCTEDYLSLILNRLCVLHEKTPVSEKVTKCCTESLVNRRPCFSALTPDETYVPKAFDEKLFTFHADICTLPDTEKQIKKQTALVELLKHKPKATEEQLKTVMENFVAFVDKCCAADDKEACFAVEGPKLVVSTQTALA
Test [12] in a line: probe aXIP binding to arrayed compounds – biochemical, NeuroSMM set, 635/667 nm fluorescence, primary screen (AID 1119).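 Note: probe is the protein aXip251-270 applied at 1 µg/mL to compound-printed slides; binding of probe to printed compounds measured as 667 nm fluorescence plus signal to noise.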 The settings on record: small-molecule microarray, higher = more signal, called active from +8 up or from −8 down.
Test [13] is described as follows: probe aNOTCH3 binding on compound microarray – biochemical, small-molecule microarray, 635/667 nm fluorescence, primary screen (AID 1120).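 Note: probe is a biotin-tagged antibody raised against NOTCH3 rather than NOTCH3 protein; score merges spot fluorescence near 667 nm with spot signal to noise.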 The settings on record: higher = more signal.
Test [14] in a line: probe aNOTCH2 binding on compound microarray – biochemical, small-molecule microarray, 635/667 nm fluorescence, primary screen (AID 1121).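 Note: score merges feature fluorescence read at 667 nm with its signal to noise.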 The settings on record: higher = more signal.
The target in test [15] is Carbonic anhydrase 2 (Homo sapiens) (UniProt P00918). Nature of the test: compounds binding carbonic anhydrase 2 – biochemical, small-molecule microarray, Alexa647-labelled CAII, profiling panel (AID 1122). The settings on record: CAII-A647 binding fluorescence, higher = more signal.
Test [16] can be described thus: COS7 lysate on small-molecule microarray, probe aHis, 635 nm (AID 1123).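 Note: z-score combines 667nm fluorescence intensity with signal-to-noise per printed compound spot.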 Conditions: COS7 cell lysate, fluorescence, higher = more signal.
A short description of test [17]: probe aLAP1 signal on lysate-treated microarray – cell lysate, small-molecule microarray, COS7 lysate, primary screen (AID 1124).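 Note: lysate comes from COS7 cells expressing LAP1 and is applied at 0.3 µg/mL; score merges spot fluorescence near 667 nm with signal-to-noise over triplicate slides.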 Conditions: probe aLAP1, fluorescence, higher = more signal.
Test [18] concerns Sam68 (KHDRBS1). Nature of the test: compounds binding KHDRBS1 protein – biochemical, small-molecule microarray, 635 nm fluorescence, primary screen (AID 1125).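 Note: score merges 667 nm channel intensity with signal to noise over triplicate slides.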 Conditions: higher = more signal.
The test system of test [19] is Chordin-like protein 2 (CHRDL2). Nature of the test: compounds binding chordin-like 2 – biochemical, small-molecule microarray, 635 nm fluorescence, primary screen (AID 1126).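 Note: printed compound slides probed with Chrdl2 protein at 4 µg/mL for 1 h at 4 C; score merges 667 nm emission intensity with signal to noise over three replicate slides.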 The settings on record: fluorescence 635 nm, higher = more signal.
Test [20] concerns the target Concanavalin-A (Canavalia ensiformis) (UniProt P02866). Nature of the test: compounds binding concanavalin A lectin – biochemical, small-molecule microarray, Alexa647 label, 635 nm, artefact control for SMM control protein annotation, primary screen (AID 1127).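 Note: z combines 667 nm emission intensity with signal-to-noise across three replicate slides.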 The settings on record: ConA-A647 binding fluorescence, higher = more signal.

Calls of active or inactive are those of the source.

Chain of Alpha-bungarotoxin (Bungarus multicinctus) (P60615 whole entry, looked up): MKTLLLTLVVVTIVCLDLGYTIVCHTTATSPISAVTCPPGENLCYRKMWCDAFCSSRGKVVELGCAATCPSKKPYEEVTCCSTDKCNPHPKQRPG
Chain of Concanavalin-A (Canavalia ensiformis) (P02866 whole entry, looked up): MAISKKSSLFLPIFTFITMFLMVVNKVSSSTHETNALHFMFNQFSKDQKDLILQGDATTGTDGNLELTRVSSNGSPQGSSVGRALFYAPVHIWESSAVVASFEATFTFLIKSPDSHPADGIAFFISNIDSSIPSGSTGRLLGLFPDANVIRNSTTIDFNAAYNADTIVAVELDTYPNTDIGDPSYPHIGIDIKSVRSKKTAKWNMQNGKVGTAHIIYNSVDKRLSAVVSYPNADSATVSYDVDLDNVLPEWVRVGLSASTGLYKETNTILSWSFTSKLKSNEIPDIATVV
Chain of Left-right determination factor 2 (Homo sapiens) (O00292 whole entry, looked up): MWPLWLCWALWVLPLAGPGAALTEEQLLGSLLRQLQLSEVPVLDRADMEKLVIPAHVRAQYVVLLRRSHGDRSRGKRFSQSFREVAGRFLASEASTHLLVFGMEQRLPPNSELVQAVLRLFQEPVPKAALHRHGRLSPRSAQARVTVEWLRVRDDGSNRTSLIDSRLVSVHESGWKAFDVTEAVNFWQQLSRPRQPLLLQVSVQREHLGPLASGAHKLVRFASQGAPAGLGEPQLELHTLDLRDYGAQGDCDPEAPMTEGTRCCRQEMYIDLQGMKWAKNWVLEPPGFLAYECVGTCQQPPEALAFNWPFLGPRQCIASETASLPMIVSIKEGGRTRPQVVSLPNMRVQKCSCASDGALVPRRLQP

On to `CC(C)=NOC(C)CN1CCCc2nc(C)c(C)cc21` (stereo not given), for which the composite z-score in [1] is 1.17; in [3], 0.75; in test [4], -0.291; in [5], -0.869; in test [6], -0.0718; in test [7] it was 0.214. In addition, the composite z-score was -0.0809 in [8]; -0.0182 in test [9]; 0.32 in test [10]; 0.297 in test [11]; 0.0482 in [13]; 0.0037 in test [14]. The composite z-score in test [15] turned out to be 0.449; in [16], 1.31; in test [17], 1.37; in test [18], 0.669; in [19], 0.74; in [20] it was 0.788. This compound registered a z-score in [2] of 0.302. For the same compound, the composite Z-score in test [12] is 0.672 (inactive).
Turning to `COc1ccc(COC(=O)NN=C2C[C@@H](O)[C@@H](O)[C@@H]3[C@@H]4C(=O)N(Cc5ccccc5)C(=O)[C@@H]4CC[C@@H]23)cc1`, the composite z-score in test [1] was 0.183; in [3], 0.379; in test [4] it was -0.234; in test [5], -0.515; in test [6], -0.128; in test [7], 0.0278. Moreover, the composite z-score in test [8] is -0.216; in [9], 0.0762; in [10], -0.125; in test [11], -0.0233; in test [13], -0.0362; in test [14] it was -0.182. In addition, the composite z-score was -0.359 in test [15]; 0.275 in test [16]; -0.23 in test [17]; 0.389 in test [18]; 0.172 in test [19]; 0.0738 in [20]. The compound also registered a z-score in test [2] of 0.605. The composite Z-score in test [12] was -0.185 (inactive).
For the compound `O=C1CCCC=C1C(O)C1CCCCC1` (stereo not given), the composite z-score is -0.64 in test [1]; -0.0231 in test [3]; -0.583 in [4]; -0.389 in test [5]; 0.0088 in test [6]; -0.186 in test [7]. Moreover, the composite z-score is -0.134 in [8]; -0.207 in test [9]; -0.268 in [10]; -0.0548 in test [11]; -0.0325 in test [13]; -0.0818 in [14]. In addition, the composite z-score was -0.102 in test [15]; 0.181 in [16]; -0.607 in test [17]; -0.429 in test [18]; 0.214 in test [19]; -0.275 in [20]. Besides, the z-score in test [2] stood at 0.108. Besides, the composite Z-score in [12] is -0.0549 (inactive).
With `CN1CCc2nc(-c3ccccc3)c(-c3ccccc3)cc2C1`, the composite z-score in test [1] is 0.321; in test [3], 0.47; in test [4] it was -0.174; in test [5], -0.414; in test [6] it was -0.0239; in test [7], 0.204. Besides, the composite z-score in test [8] was -0.287; in test [9], 0.269; in [10], 0.127; in test [11], 0.0013; in test [13], -0.0343; in test [14], -0.115. In addition, the composite z-score in [15] was -0.132; in test [16], -0.0596; in test [17], -0.247; in test [18] it was -0.23; in test [19], 0.58; in test [20], 0.486. For the same compound, the z-score in [2] amounted to 0.179. Also, the composite Z-score in test [12] was -0.341 (inactive).
As for `O=C1C=C[C@@H](O)[C@@H]2[C@@H]3C(=O)N(Cc4ccc5c(c4)OCO5)C(=O)[C@@H]3CC[C@@H]12`, the composite z-score in [1] was 0.701; in test [3], 0.57; in test [4] it was -0.112; in test [5] it was -0.508; in test [6], -0.147; in test [7], -0.0626. Besides, the composite z-score was -0.238 in test [8]; -0.127 in [9]; 0.123 in [10]; 0.147 in test [11]; 0.123 in test [13]; -0.0567 in test [14]. Moreover, the composite z-score in test [15] is -0.137; in test [16] it was 0.163; in [17], 0.129; in test [18], 0.627; in [19], 0.761; in test [20] it was 0.748. In [2], the z-score was -0.322. Further, in [12], the composite Z-score is -0.88 (inactive).
Turning to `CC(C)CON=C1C[C@@H](O)[C@@H](O)[C@@H]2[C@@H]3C(=O)N([C@@H](C)c4ccccc4)C(=O)[C@@H]3CC[C@@H]12`, the composite z-score in test [1] was -0.0319; in [3] it was 0.236; in test [4], -0.231; in test [5], -0.282; in [6] it was -0.124; in [7] it was -0.289. For the same compound, the composite z-score in [8] is -0.222; in test [9] it was 0.179; in test [10] it was 0.0887; in test [11] it was 0.538; in test [13], -0.145; in [14], -0.153. Also, the composite z-score in test [15] was -0.139; in [16], -0.039; in test [17] it was -0.0296; in test [18] it was 0.132; in [19], 0.417; in test [20], 0.0928. In addition, the z-score in test [2] is -0.265. Besides, the composite Z-score in test [12] was -0.293 (inactive).
